Beta cell apopt: beta cell apoptosis inhibition; AID 435005; protection from apoptosis, % (no concentration beside the values); INS-1E cytokine-induced death, ATP luminescence, 48 h; percent of positive-control rescue, neutral wells zero; actives 0.8% (n = 300,000);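 active = Every replicate reaches about 75%, or at least half do and their mean reaches it too, limit read from the data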;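 also: 0% = cytokine-treated negative control wells and 100% = positive control rescue; higher means more ATP so stronger rescue from cytokine killing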
MPTP block: blocks calcium-induced mitochondrial swelling | actives 1.4% (n = 360,000) | AID 602449 | inhibition, % at 10 µM | isolated mouse mitochondria, Ca2+ swelling absorbance, 30 min;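 active = inhibition of 50% or more, scaled per plate between neutral and stimulator controls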;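 also: 0% = DMSO wells given calcium and 100% = 1 mM EGTA wells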
CSC inhib: cancer stem cell inhibition. actives 1.1% (n = 300,000). cancer stem cell-like cells viability, luminescence. inhibition, % at 7.5 µM; in the data active = inhibition above about 75%; tested in HMLE shEcad cells
Gli-Sufu antag: antagonists of Gli-Sufu signaling; inhibition, % at 5 µM; Sufu-KO-LIGHT fibroblasts, Gli luciferase reporter luminescence; actives 0.74% (n = 340,000);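 active = inhibition above about 55%, limit read from the data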;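 also: 0% = DMSO-treated cells and 100% = wells with medium but no cells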
Mdm2 MdmX PPI: inhibitors of human Mdm2/MdmX interaction; O15151+Q00987; SaOS-2 split-luciferase Mdm2/MdmX complementation, luminescence; inhibition, % at 8 µM; actives 3% (n = 330,000); AID 485346;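 active = inhibition of at least 50% at 8 µM in the primary screen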
Target sequence (O15151 whole entry, looked up): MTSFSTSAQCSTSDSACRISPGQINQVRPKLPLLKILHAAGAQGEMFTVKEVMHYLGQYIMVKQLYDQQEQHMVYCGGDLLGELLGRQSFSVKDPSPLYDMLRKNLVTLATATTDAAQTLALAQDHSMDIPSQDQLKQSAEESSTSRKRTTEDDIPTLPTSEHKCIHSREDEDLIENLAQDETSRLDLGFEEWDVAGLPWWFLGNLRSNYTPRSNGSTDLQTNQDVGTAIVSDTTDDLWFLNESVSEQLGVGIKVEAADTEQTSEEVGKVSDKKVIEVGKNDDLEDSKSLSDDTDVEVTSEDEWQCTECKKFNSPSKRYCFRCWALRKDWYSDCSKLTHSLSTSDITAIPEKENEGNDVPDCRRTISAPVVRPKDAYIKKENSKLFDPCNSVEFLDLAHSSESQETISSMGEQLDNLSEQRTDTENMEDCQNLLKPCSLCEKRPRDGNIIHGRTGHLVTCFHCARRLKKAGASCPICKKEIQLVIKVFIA
Target sequence (Q00987 whole entry, looked up): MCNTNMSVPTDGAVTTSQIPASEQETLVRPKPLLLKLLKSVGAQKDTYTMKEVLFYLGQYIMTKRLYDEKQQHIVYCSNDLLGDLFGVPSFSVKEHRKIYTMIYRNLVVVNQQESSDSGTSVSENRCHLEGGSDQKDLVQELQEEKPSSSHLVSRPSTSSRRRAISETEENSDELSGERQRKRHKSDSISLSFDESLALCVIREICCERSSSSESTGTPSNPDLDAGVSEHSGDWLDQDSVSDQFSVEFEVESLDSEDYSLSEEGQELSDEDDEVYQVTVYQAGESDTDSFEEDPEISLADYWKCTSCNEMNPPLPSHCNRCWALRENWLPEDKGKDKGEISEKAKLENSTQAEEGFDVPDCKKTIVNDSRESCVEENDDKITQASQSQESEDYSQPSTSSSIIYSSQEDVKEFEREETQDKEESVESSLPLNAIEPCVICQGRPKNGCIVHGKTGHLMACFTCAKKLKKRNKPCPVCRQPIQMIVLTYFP
GRIN3A LBD mod: modulates the human NR3A ligand-binding domain. NR3A LBD differential scanning fluorimetry, Tm shift; 0% = protein alone, 100% = glycine-bound protein. Tm shift relative to glycine control, % at 25 µM. actives 2.5% (n = 340,000);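 active = melting temperature shift of at least 10% of the positive control shift, at one fixed dose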
Gli antag conf: Gli-SUFU antagonism confirmation, single concentration; actives 40% (n = 2,500); AID 602428; Sufu-KO-LIGHT cells, Gli luciferase reporter, luminescence; shares compounds with Gli-Sufu antag; inhibition, % at 5 µM;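 active = mean inhibition at 5 µM reaching about 45%, limit read from the data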;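 also: plate controls were DMSO-treated cells for no effect and wells lacking cells for full effect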
SufuKO cytotox: cytotoxicity counter-screen for Gli-SUFU antagonists; shares compounds with Gli-Sufu antag; Sufu-KO-LIGHT cells cytotoxicity, ATP luminescence; cytotoxicity, % at 5 µM; actives 32% (n = 2,500);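 active = mean cytotoxicity at 5 µM above about 25%, limit read from the data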;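 also: cells exposed to compound overnight for roughly 16 to 18 hours; plate controls were DMSO wells with cells for no effect and medium without cells for full effect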
Wnt3a cs: counter-screen for Gli-SUFU antagonists: Wnt3a reporter inhibition | actives 20% (n = 2,500) | inhibition, % at 6.25 µM | AID 651995 | Wnt-LIGHT cells, Wnt3a-driven luciferase reporter, luminescence | shares compounds with Gli-Sufu antag;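 active = mean inhibition above about 25%, limit read from the data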
MPTP counter: mitochondrial membrane potential, counter-screen; shares compounds with MPTP block; isolated mitochondria, Rhodamine 123 fluorescence; inhibition, % at 10 µM; actives 78% (n = 5,000); AID 624504; in the data active = inhibition above about 22%;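 also: 0% = DMSO vehicle and 100% = positive control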
MPTP abs DR: dose response confirmation of mitochondrial permeability transition pore inhibitors. shares compounds with MPTP block. isolated mitochondria swelling, absorbance. IC50, µM. actives 58% (n = 780). AID 651561; in the data active = IC50 below about 20 µM
MPTP cs DR: MPTP inhibitor counter-screen activity, dose response; shares compounds with MPTP block; isolated mitochondria counterscreen, fluorescence read-out; IC50, µM; actives 49% (n = 780); in the data active = IC50 below about 80 µM
Numbers without * were called inactive; i = inactive; . = no result shown. This is a sample that favours compounds with a hit; in the whole collection about 6.6% have one here.

SMILES	Beta cell apopt	MPTP block	CSC inhib	Gli-Sufu antag	Mdm2 MdmX PPI	GRIN3A LBD mod	Gli antag conf	SufuKO cytotox	Wnt3a cs	MPTP counter	others
COc1ccc(CC2(CO)CCN(CC3=Cc4cc(Cl)ccc4OC3)CC2)cc1	115*	97*	-2	57*	38	-4	60*	14	-28	107*
CN(CC(=O)Nc1ccc(N2CCOCC2)cc1)C(=O)Cc1ccccc1	-7	-3	.	-5	19	2	.	.	.	.
COc1cccc(OC)c1C(=O)Nc1nc2ccc([N+](=O)[O-])cc2s1	1	1	2	-9	15	-3	.	.	.	.
O=C(NCc1ccccc1)c1ccc2nnsc2c1	4	2	11	0	9	-1	.	.	.	.
CCCN(CCC)S(=O)(=O)c1ccc(NC(=O)c2cc(C(=O)OC)cc([N+](=O)[O-])c2)cc1	-8	88*	16	-6	2	5	.	.	.	-9	MPTP abs DR=11*;MPTP cs DR=4.5*
Cc1cccc(N2CN(Cc3cccnc3)CNC2=S)c1C	-4	-1	-9	55*	-1	4	29	-4	-6	.
O=C(c1cc2sccc2n1Cc1ccc(F)cc1)N1CCN(c2nc3ccccc3s2)CC1	100*	90*	25	64*	4	0	70*	27*	-16	103*
CC(=O)c1c(C)[nH]c(C(=O)OCCCCN2C(=O)c3ccccc3C2=O)c1C	104*	103*	-1	68*	29	3	66*	32*	16	91*
Cn1c(=O)c2c(=O)cc(NNC(=O)CC#N)[nH]c2n(C)c1=O	-1	1	-17	-3	5	1	.	.	.	.
Cc1ccc(S(=O)(=O)N2CCN(c3ncnc4sccc34)CC2)cc1	89*	82*	-2	63*	22	-26	58*	34*	22	85*
Cc1ccc2nc(SCC(=O)NCc3ccc4c(c3)OCO4)nc(=O)n2c1	-1	1	-4	-10	-19	2	.	.	.	.
O=c1c2ccccc2sc2c(CO)ccc(NCCN3CCCCC3)c12	.	1	.	53	.	0	41	20	-155	.
COc1ccc(CC(=O)OCC(=O)N(C)C2CCS(=O)(=O)C2)cc1OC (stereo not drawn)	4	-1	-9	1	11	-2	.	.	.	.
O=C(NNC(=S)Nc1cccc(C(F)(F)F)c1)c1ccccc1Cl	9	35	27	-30	16	0	.	.	.	.
CC1Cc2ccccc2N1C(=O)CNCCCN(C)C (stereo not drawn)	-4	10	-9	-11	-22	-1	.	.	.	.
CCN(CC(=O)Nc1cc(Cl)ccc1C)C(=O)CSCc1c(C)noc1C	0	0	-5	52	8	1	13	22	-10	.
COc1ccc(S(=O)(=O)Nc2ccccc2Cl)cc1NC(C)=O	-9	2	-17	52	-12	-2	12	-2	0	.
Cc1ccc(C(=O)c2coc3ccc(O)c(Cl)c23)cc1	-6	3	9	-3	-50	-8	.	.	.	.
COc1ccc(NC(=O)Cc2nnc(SCC(=O)Nc3ccc(F)cc3)n2C)cc1	4	1	-4	-8	18	-2	.	.	.	.
O=C(NC1CCCC1)c1cc(COc2ccc3ncccc3c2)on1	104*	95*	5	54	28	2	63*	24	21	94*
O=C(CNCc1ccccc1)Nc1ccc(Oc2ccccc2)cc1	0	66*	8	13	5	-1	.	.	.	-11	MPTP abs DR=i;MPTP cs DR=43*
Cc1ccc(Cn2nnc3c(=O)[nH]c(C4CCN(S(=O)(=O)c5ccccc5F)CC4)nc32)cc1	-7	0	28	51	13	-6	13	2	-9	.
CC1CCc2c(sc3nc(C4CC4)nc(N4CCN(C(=O)c5ccco5)CC4)c23)C1 (stereo not drawn)	98*	64*	37	77*	15	5	81*	32*	4	68*
CC(=O)c1cccc(NS(=O)(=O)c2ccc(-c3cnc(C4CC4)o3)cc2)c1	45	94*	63	55	48	-8	49*	17	-8	94*
O=C(c1ccc(CSc2nc3ccncc3[nH]2)cc1)N1CCN(c2cccc(Cl)c2)CC1	66	90*	8	58*	39	-9	67*	42*	8	103*
SMILES	Beta cell apopt	MPTP block	CSC inhib	Gli-Sufu antag	Mdm2 MdmX PPI	GRIN3A LBD mod	Gli antag conf	SufuKO cytotox	Wnt3a cs	MPTP counter	others
COc1cc(C(=O)N(C)CC2CCN(CCc3cccc(C(F)(F)F)c3)CC2)ccc1C	-1	81*	4	58*	34	-3	21	-7	-30	1	MPTP abs DR=7.6*;MPTP cs DR=25*
O=S(=O)(c1cc(C(F)(F)F)ccc1Cl)N1CCN(c2ncnc3ccccc23)CC1	.	93*	.	61*	36	-2	61*	19	44*	105*
CCOC(=O)CC1CCCCN1C(=O)c1cc(COc2cccc3cnccc23)on1 (stereo not drawn)	96*	102*	9	74*	36	0	62*	20	25	112*
COc1ccc(CNc2cc(C)nc3ncnn23)c(OC)c1	41	75*	-1	52	-21	-9	46*	14	25	34*
Cc1cc(C)c(S(=O)(=O)NCc2ccncc2)c(C)c1	64	87*	5	58*	15	-1	60*	28*	43*	72*
Cc1cnc(NC(=O)Nc2ccc(Cl)cc2)s1	25	82*	29	76*	-81	26*	49*	11	-125	86*
CCOC(=O)C1(CCCc2ccccc2)CCN(Cc2nccn2CC)CC1	13	56*	35	50	6	0	33	10	-17	40*
COc1ccc(C)cc1-n1nnnc1SCc1cc(=O)n2cc(C)ccc2n1	40	52*	9	58*	29	1	57*	37*	6	3	MPTP abs DR=i;MPTP cs DR=21*
O=C(NC1(C(F)(F)F)NC(=O)N(Cc2ccccc2)C1=O)c1cccs1 (stereo not drawn)	0	3	3	3	15	1	.	.	.	.

Compound activity deposited in PubChem by several laboratories.
